Experimental data: PubChem BioAssay AID504400 (The Scripps Research Institute Molecular Screening Center, 2011)
Values without a mark were called inactive. How the calls were made is not given here.

System: Phorbol Ester
Test: CYP450 and receptor off-target profile – biochemical, Ricerca HitProfilingScreen, selectivity assay for S1P4 agonist project, late-stage follow-up (AID 504400)
Conditions: Ricerca radioligand binding/enzyme panel plus CYP450, at 10 µM, active compounds read high

For `Clc1ccc(OCCOc2ccc(Br)nc2Br)c(Cl)c1`, which inhibition is on record?
Its inhibition is 4%.
